Inconclusive results are not listed. The source made the active and inactive calls. Rule for the calls: active = hit-call score of the fitted dose curve at least 0.9, where 1 is the maximum; inconclusive = response in the unintended direction; inactive = score below 0.9.
Each compound was assayed against human Matrix Metalloproteinase-3 (MMP3), MMP3 (gene 4314) (UniProt P08254) (assay: NVS_ENZ_hMMP3: NovaScreen (NVS) Enzymatic Assay for human Matrix Metalloproteinase-3 (MMP3) (AID 2283185)).
Sequence of human Matrix Metalloproteinase-3 (MMP3), MMP3 (gene 4314) (P08254 whole entry, looked up): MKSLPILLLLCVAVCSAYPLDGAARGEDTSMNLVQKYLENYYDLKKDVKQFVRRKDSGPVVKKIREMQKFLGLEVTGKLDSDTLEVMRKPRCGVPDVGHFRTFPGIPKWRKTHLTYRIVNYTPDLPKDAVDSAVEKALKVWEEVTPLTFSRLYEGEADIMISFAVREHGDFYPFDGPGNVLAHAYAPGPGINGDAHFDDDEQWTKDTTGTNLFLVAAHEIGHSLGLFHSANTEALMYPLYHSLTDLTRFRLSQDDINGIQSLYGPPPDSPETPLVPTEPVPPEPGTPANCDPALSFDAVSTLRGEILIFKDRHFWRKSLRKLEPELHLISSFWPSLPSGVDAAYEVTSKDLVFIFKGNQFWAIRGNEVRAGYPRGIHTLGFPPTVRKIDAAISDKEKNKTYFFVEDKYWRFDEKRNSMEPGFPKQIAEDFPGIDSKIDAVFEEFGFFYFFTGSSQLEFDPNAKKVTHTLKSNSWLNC
Experimental: NVS_ENZ_hMMP3 is a biochemical, single-readout assay that uses extracted gene-proteins in a cell-free assay. Measurements were taken 1 hour after chemical dosing in a 96-well plate.NVS_ENZ_hMMP3 is one of one assay component(s) measured or calculated from the NVS_ENZ_hMMP3 assay. It is designed to make measurements of enzyme activity, a form of enzyme reporter, as detected with fluorescence intensity signals by Fluorescence technology.Data from the assay component NVS_ENZ_hMMP3 was analyzed into 1 assay endpoint. This assay endpoint, NVS_ENZ_hMMP3, was analyzed in the positive analysis fitting direction relative to DMSO as the negative control and baseline of activity. Using a type of enzyme reporter, loss-of-signal activity can be used to understand changes in the enzymatic activity as they relate to the gene MMP3. Furthermore, this assay endpoint can be referred to as a primary readout, because this assay has produced multiple assay endpoints where this one serves a enzymatic activity function. To generalize the intended target to other relatable targets, this assay endpoint is annotated to the protease intended target family, where the subfamily is matrix metalloproteinase.
Binding assays used specific radioligands (tritiated, iodinated) with non-radioactive competitive displacement ligands in agonist or antagonist protocols (as indicated) and various reference compounds and inhibitors to titrate specific binding to receptors and transporters. Most enzyme assays (CYPs, kinases, phosphatases, proteases, HDACs) used recombinant protein and specific substrates (fluorescence mostly, some colorimetric and radioactive) and inhibitors, followed by a biochemical separation of substrate and product. All assays for the biochemical HTS were initially run in duplicate at a single concentration (10 uM for CYP450 assays and 25 uM for all others). […] Each assay was run with positive and negative controls, and concurrent controls on every plate. The follow-up (secondary) screen tested active chemical-pairs in concentration series, as well as a few additional assays not tested in the primary screen, some selected negative inactives, and several cases re-run in the concentration series for confirmatory purposes.
For `O=C(O)c1ccccc1-n1cc(C(=O)O)c(=O)c2cc(Nc3c(F)cc(F)cc3Cl)c(Cl)cc21`, the AC50 was 21.8 µM (active). For `CCCCOC(=O)c1ccc(O)cc1`, the outcome was “inactive”. `CCCCCCCCOC(=O)c1cc(O)c(O)c(O)c1` was tested, and the AC50 was 5.82 µM (active). In the case of `O=C1O[C@H]([C@@H](O)CO)C(O)=C1O`, the outcome was “inactive”. For `CCCCCCCCOc1ccc(C(=O)c2ccccc2)c(O)c1`, the outcome was “inactive”. For `CN1C(=O)N(c2ccccc2Br)Cc2cnc(Nc3ccc4c(c3)OCC(CO)O4)nc21` (configuration not stated), the outcome was “inactive”. `O=C1CCC(C2CCCCC2)CC1` was tested, and the outcome was “inactive”. `CN(C)c1ccc(C(=C2C=CC(=[N+](C)C)C=C2)c2ccc(N(C)C)cc2)cc1` was tested, and the outcome was “inactive”. `O=C(O)Cc1cc(I)c(Oc2ccc(O)c(I)c2)c(I)c1` was tested, and the outcome was “inactive”. For `CCCOC(=O)c1cc(O)c(O)c(O)c1`, the AC50 was 11.9 µM (active). For `CCN(Cc1cccc(S(=O)(=O)O)c1)c1ccc(C(=C2C=CC(=[N+](CC)Cc3cccc(S(=O)(=O)O)c3)C=C2)c2ccccc2S(=O)(=O)[O-])cc1`, the AC50 was 16.1 µM (active). In the case of `CCN(Cc1cccnc1)C(=O)c1cccc(Cl)c1[C@]1(C)C(=O)N(Cc2ccc(OC)cc2OC)c2ccc(Cl)cc21`, the outcome was “inactive”.

Reference: PubChem BioAssay (EPA / NIEHS)
